Measured values taken from PubChem BioAssay (NCATS).
Results filed as inconclusive are left out. Where a call stands in place of a potency, no number is given. Active and inactive are the calls of the source. Unless noted, calls follow the shape of the full dose curve.

Assays:
[1] = Primary qHTS for inhibitors of SARS-S pseudo-typed particle cell entry (AID 1479145); also: nearly all actives have a fitted effect of over 45% in size; also: potency is read from the fitted curve at half-maximal effect
[2] = Primary qHTS for Huh7 cytotoxicity: counterscreen for inhibitors of MERS-S pseudotyped particle cell entry (AID 1479147)
[3] = Primary qHTS for Vero E6 cytotoxicity: counterscreen for inhibitors of SARS-S pseudo-typed particle cell entry (AID 1479150)
[4] = Primary qHTS for inhibitors of MERS-S pseudo-typed particle cell entry (AID 1479149); also: nearly all actives have a fitted effect of over 60% in size
[5] = Primary qHTS for inhibitors of La Crosse Virus (LACV) - induced cell death in SH-SY5Y cells (AID 1508616; active = well fitted curve in the direction sought with a large enough effect; an effect the other way counts as inactive or inconclusive;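 also: top concentration of the series differs between compounds; higher means more rescue of cells from virus-induced death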)
How it was run: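 SH-SY5Y cells (6000/well) plated 24 h, then given compounds by pin transfer and LACV at 0.01 MOI for 6 days at 37C. Viability measured by ATPLite luminescence, normalized to infected DMSO and uninfected DMSO.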

[6] = target: Calcium and integrin-binding protein 1 (Homo sapiens) (UniProt Q99828); assay: Primary qHTS for Identification of Calcium Integrin Binding Protein 1 (CIB1) Competitor (AID 1508620; active = well fitted curve in the direction sought with a large enough effect; an effect the other way counts as inactive or inconclusive;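 also: GST tagged CIB1 binding a fluorescein labelled alphaIIb integrin peptide tracer; top concentration of the series differs between compounds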)
Calcium and integrin-binding protein 1 (Homo sapiens), sequence (Q99828 whole entry, looked up): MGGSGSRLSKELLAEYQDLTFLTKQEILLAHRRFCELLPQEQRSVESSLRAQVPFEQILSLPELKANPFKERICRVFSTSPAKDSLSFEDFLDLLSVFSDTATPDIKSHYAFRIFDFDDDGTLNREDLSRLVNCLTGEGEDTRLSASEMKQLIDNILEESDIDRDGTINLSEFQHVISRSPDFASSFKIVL
How it was run: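 CIB1-GST (1 uM final) and compound incubated 15 min at room temperature before adding FITC-alphaIIb peptide tracer (100 nM final). Competition for binding read by fluorescence polarization (ex 480, em 540) after another 15 min at room temperature.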

Compound | Potency [1] | Potency [2] | Potency [3] | Potency [4] | Potency [5] | Potency [6]
CCC[C@H](N[C@@H](C)C(=O)N1[C@H](C(=O)O)C[C@@H]2CCCC[C@@H]21)C(=O)OCC | inactive | inactive | inactive | – | – | –
CC(C)=CC1C(C(=O)OCc2cccc(Oc3ccccc3)c2)C1(C)C (stereo not given) | inactive | inactive | inactive | inactive | inactive | inactive
O=C1c2cccc3c2[C@H](CCC3)CN1[C@@H]1CN2CCC1CC2 | inactive | inactive | inactive | – | – | –
C[C@]12CC[C@H]3[C@@H](CCC4=CC(=O)CC[C@@H]43)[C@@H]1CC[C@@H]2OC(=O)CCc1ccccc1 | inactive | inactive | inactive | inactive | inactive | inactive
N[C@@H](Cc1ccc(N(CCCl)CCCl)cc1)C(=O)O | 31.6 µM (active) | inactive | inactive | inactive | – | inactive
CCOC(=O)N1CCC(=C2c3ccc(Cl)cc3CCc3cccnc32)CC1 | inactive | inactive | inactive | – | – | –
CN(C)[C@@H]1C(=O)C(C(N)=O)=C(O)[C@@]2(O)C(=O)C3=C(O)c4c(O)cccc4[C@@](C)(O)[C@H]3C[C@@H]12 | inactive | inactive | inactive | inactive | inactive | inactive
O=[N+]([O-])c1cc([As](=O)(O)O)ccc1O | inactive | inactive | inactive | inactive | inactive | inactive
CC(C)NCC(O)c1ccccc1Cl (stereo not given) | inactive | inactive | inactive | inactive | inactive | inactive
Nc1[nH]c(=O)ncc1F | inactive | inactive | inactive | – | – | –
CC[C@@]1(O)C(=O)OCc2c1cc1n(c2=O)Cc2cc3c(CN(C)C)c(O)ccc3nc2-1 | 3.16 µM (active) | inactive | inactive | – | – | –
